Test results published in PubChem BioAssay AID504832 (National Center for Advancing Translational Sciences (NCATS), 2011).
In all, about 310,000 compounds went through this assay and about 18,000 (5.8%) were called active. A call without a number means that no potency is given here. Another 22% or so got no clear call; they are omitted. The sample holds actives, similar compounds and a random draw of the others, so the mix is not that of the screen. Unmarked numbers belong to inactive results. Calls come from the whole dose curve; as a rule, active = well fitted inhibition curve with a large enough effect; inconclusive = small, poorly fitted or top-dose-only effect, or another doubt; inactive = no such curve, though single readings can be large or run the other way.

Experiment: Primary qHTS for delayed death inhibitors of the malarial parasite plastid, 48 hour incubation
Conditions: P. falciparum luciferase growth in erythrocytes; series mostly up to 28.7 µM
Method in brief: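 A one-generation exposure of luciferase-tagged malaria parasites in RPMI 1640/Albumax erythrocyte culture, 37 C and 5% CO2. Inhibition is inferred from decreased luminescence after adding detection reagent.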
Potency is the fitted concentration of half-maximal effect.

Structure (SMILES)	Potency	activity change, negative = inhibition
COc1ccc(NC(=O)CCS(=O)(=O)c2cc3c(cc2Cl)NC(=O)CO3)cc1OC	inactive	–
CCCCn1c(SCC(=O)N2CCCC2=O)nc2cc(S(N)(=O)=O)ccc21	inactive	–
Clc1cccc(Cl)c1OCCOCCNCc1ccccc1	inactive	–
Cc1c(Cl)cccc1NC(=S)NCc1ccc2c(c1)OCO2	inactive	–
COC(=O)c1cc(CNC(=O)CC(C)c2ccccc2)ccc1OC (stereo not given)	inactive	–
CC(=O)c1ccc(NC(=O)c2cc(-c3cccs3)on2)cc1	inactive	–
Cc1nc2cc(-c3ccc(F)cc3)nn2c(N2CCOCC2)c1C	inactive	–
CC1CCN(C(=O)c2ccc3c(=O)n4c(nc3c2)CCCCC4)CC1	inactive	–
CCOC(=O)c1cc(-c2ccccc2C)n(Cc2cc(C)no2)n1	inactive	–
CC(=O)c1c(C)n(-c2ccc(C)cc2)c2ccc(O)cc12	inactive	–
CCOC(=O)c1c(NC(=O)CSc2nnc(C)c(=O)[nH]2)sc2c1CCC2	inactive	–
COc1ccc(C(=O)NC2CC(C)(C)NC(C)(C)C2)cc1OC	inactive	–
CCOC(=O)c1nnn2c3ccccc3c(=O)n(C)c12	inactive	–
Cc1cccc(C)c1NC(=O)CNC(=O)c1c(C)nn(-c2ccccc2)c1C	inactive	–
O=C(Nc1ncccn1)c1cccs1	inactive	–
COc1ccc(C)cc1NC(=O)c1cc(-c2ccccc2)nc2c1cnn2C(C)C	4.65 µM (active)	–
CC1CN(C(=S)Nc2ccc(Br)cc2Cl)CC(C)O1 (stereo not given)	inactive	–
O=C1c2ccccc2S(=O)(=O)N1CC(O)Cn1c2ccccc2c2ccccc21 (stereo not given)	inactive	–
Cc1ccc(NC(=O)C2CCN(S(=O)(=O)c3ccc4c(c3)NC(=O)CO4)CC2)cc1C	inactive	–
Cc1cccc2c1cnn2C(=O)CCC(=O)NC1CCCCC1	inactive	–
O=C1CCCN1C(=O)COc1ccc([N+](=O)[O-])cc1	inactive	–
Cc1ccc(S(=O)(=O)N(C)CC(=O)NCC(c2ccc(F)cc2)N2CCOCC2)cc1 (stereo not given)	9.28 µM (active)	–
CCCc1cc(-c2n[nH]c(=S)n2Cc2ccccc2)cs1	inactive	–
O=C(NCCC1CCCCN1S(=O)(=O)c1ccccc1)C(=O)NCC1CCCO1 (stereo not given)	inactive	–
O=C(NCc1ccc2c(c1)OCO2)C1CCCN(S(=O)(=O)c2cccs2)C1 (stereo not given)	9.28 µM (active)	–
Cn1c(CCNS(=O)(=O)c2ccc(F)cc2)nnc1SCc1cccnc1	inactive	–
Cc1nnc(SCC(=O)N2c3ccccc3C(C)(c3ccc(Cl)cc3)CC2(C)C)s1 (stereo not given)	10.4 µM (active)	–

Structure (SMILES)	Potency	activity change, negative = inhibition
CC(=O)N1CCN(C(=O)c2cccc(S(=O)(=O)Nc3ccc(C)cc3)c2)CC1	inactive	–
N#Cc1cccc(OC(=O)c2ccc3c(=O)n4c(nc3c2)CCC4)c1	inactive	–
CCOc1ccc(OCCSc2nc3ccccc3n2CC(=O)O)cc1	inactive	–
COc1ccccc1CNC(=O)C1CCN(C(=O)[C@@H]2Cc3ccccc3CN2)CC1	inactive	–
O=C(Nc1ccc(Sc2ccc(Br)cc2)cc1)c1ccco1	2.33 µM (active)	–
Cc1csc(NC(=O)CSc2nnc(-c3cccnc3)o2)n1	inactive	–
O=C(CSc1nnnn1-c1ccc(O)cc1)N1N=C(c2ccc3ccccc3c2)CC1c1ccccc1 (stereo not given)	2.33 µM (active)	–
CC(C)(C)C1CCC(C(=O)NCC(c2cccs2)N2CCOCC2)CC1 (stereo not given)	inactive	–
CC1CCCN(C(=O)CN2C(=O)c3ccccc3S2(=O)=O)C1 (stereo not given)	inactive	–
COc1ccc(C)cc1NC(=S)N1CCOCC1	inactive	–
CCOC(=O)c1c(NC(=S)NC(=O)c2ccco2)sc2c1CCCC2	inactive	–
CC(=O)NCCc1ccc(S(=O)(=O)Nc2ccc(C)c(S(=O)(=O)N3CCOCC3)c2)cc1	inactive	–
O=C(CNc1cccc(S(=O)(=O)N2CCCCC2)c1)Nc1ccccc1F	inactive	–
OC(CNCc1ccc2c(c1)OCO2)COc1ccccc1 (stereo not given)	3.29 µM (active)	–
O=C(CCCCCn1c(=O)[nH]c2ccccc2c1=O)NCCc1c[nH]c2ccccc12	8.28 µM (active)	–
CC(Cc1ccccc1)C(=O)N(C)Cc1ccccc1 (stereo not given)	inactive	–
O=C(NCCCN1CCOCC1)c1cc(-c2ccccc2F)no1	inactive	–
Oc1ccc(Br)cc1/C=N/Nc1ccccn1	1.47 µM (active)	–
COc1ccc(NC(=O)c2nc(-n3nc(C)cc3C)ccc2Cl)cc1Cl	inactive	–
COc1ccc([C@H]2CC(=O)C=C(c3ccc(C)cc3)C2)cc1	inactive	–
Cc1nc(NCCN)c(C#N)c2c1COC(C)(C)C2	inactive	–
CCN(CC(=O)N1CCCC1)S(=O)(=O)c1ccc(F)cc1	inactive	–
CC(Oc1ccc(Br)cc1)C(=O)NCC(c1ccco1)N1CCCCC1 (stereo not given)	11.7 µM (active)	–
Cc1ccc(C)c(NC(=O)CN(C)C(=O)c2ccc3ncsc3c2)c1	inactive	–
Cc1cc(=O)oc2c(C)c(OCC(=O)N3CCN(Cc4ccc5c(c4)OCO5)CC3)ccc12	inactive	–
CCCCN(C(=O)c1ccc(S(=O)(=O)N2CCOCC2)cc1)C1CCS(=O)(=O)C1 (stereo not given)	inactive	–
COc1cc(COCC(O)CN2CCN(Cc3ccc4c(c3)OCO4)CC2)cc(OC)c1OC (stereo not given)	inactive	–

Structure (SMILES)	Potency	activity change, negative = inhibition
CC1CC(=O)Nc2ccccc2N1S(=O)(=O)c1cccs1 (stereo not given)	inactive	–
CCNC(=S)N(CCN(CC)CC)Cc1cc2cc3c(cc2[nH]c1=O)OCCO3	inactive	–
CCSc1nc2sc3c(c2c(=O)[nH]1)CC(C)(C)OC3	inactive	–
Cn1c(Cc2cccs2)nnc1SCC(=O)Nc1ccccc1	inactive	–
COc1ccc(NS(=O)(=O)c2cccc(C(=O)NCCc3ccc(S(N)(=O)=O)cc3)c2)cc1	inactive	–
COc1ccc(S(=O)(=O)NC(C)c2ccccc2)cc1C(=O)N1CCCCC1 (stereo not given)	inactive	–
CCC(=O)Nc1ccc(S(=O)(=O)Nc2c(NC)c3ccccc3oc2=O)cc1	inactive	–
CCCCn1nc(C(=O)Nc2cccc(C(=O)NC3CC3)c2)c2ccccc2c1=O	11.7 µM (active)	–
O=C(COC(=O)Cc1ccc(F)cc1)Nc1cc(S(=O)(=O)N2CCOCC2)ccc1N1CCCC1	inactive	–
CC(=O)N1CC(=O)N(CC(=O)Nc2ccc(Br)cc2)C1=S	inactive	–
O=C(Nc1ccc(-c2cscn2)cc1)C1CCCN(Cc2ccc(CO)o2)C1 (stereo not given)	inactive	–
CCN1CCCC1Cn1cnc2c([nH]c3cc(OC)ccc32)c1=O (stereo not given)	inactive	–
COc1ccc(C(=O)Nc2ccnn2C2CCN(Cc3ccncc3)CC2)cc1	inactive	–
CC1CC(C)CN(C(=O)C2CC(=O)N(c3ccc(F)cc3)C2)C1 (stereo not given)	inactive	–
COc1cc(NS(=O)(=O)c2ccc(NC(=O)c3ccc([N+](=O)[O-])cc3)cc2)ncn1	inactive	–
Cc1cccc(C(=O)Nc2ccc(Oc3cnccn3)cc2)c1	inactive	–
Fc1ccc(Cn2nnnc2C(c2cccs2)N2CCCCCC2)cc1 (stereo not given)	13.1 µM (active)	–
CC(C)(C)c1cc(C(=O)NN)n(Cc2ccc(Cl)cc2Cl)n1	10.4 µM (active)	–
CN(Cc1c(F)cccc1Cl)S(=O)(=O)c1cccs1	inactive	–
C[n+]1ccc(C(=O)NCc2ccccc2)cc1	inactive	–
O=S(=O)(NC1CC1)c1ccc(F)c(F)c1	inactive	–
C[n+]1ccccc1C1CCCC/C1=N\Nc1ccc([N+](=O)[O-])cc1[N+](=O)[O-] (stereo not given)	3.7 µM (active)	–
Cc1cc(C)cc(NC(=O)C2CCCN2S(=O)(=O)c2cccc3cccnc23)c1 (stereo not given)	inactive	–
O=C(NCCS(=O)(=O)N1CCN(c2ccccc2)CC1)c1ccco1	inactive	–
COc1ccc(C(=O)OCC(=O)NCCCc2ccccc2)cc1OC	inactive	–
COc1ccc(CCNS(=O)(=O)c2cccc([N+](=O)[O-])c2)cc1	inactive	–
Cc1cc2c(cc1C)[n+](C)cn2CC(O)COCC1CC=CCC1 (stereo not given)	2.94 µM (active)	–

Structure (SMILES)	Potency	activity change, negative = inhibition
CCc1ccccc1OCC(=O)Nc1ccc(C)c(S(=O)(=O)N2CCCCCC2)c1	10.4 µM (active)	–
CCN(C(=O)CSc1ncnc2sccc12)c1c(N)n(Cc2ccccc2)c(=O)[nH]c1=O	inactive	–
CC1CCCCC1NC(=O)COC(=O)Cc1ccc(Cl)cc1 (stereo not given)	inactive	–
COc1ccccc1NC(=O)c1cc(Cl)nnc1Cl	inactive	–
COc1ccc2oc(=N)c(C(=O)Nc3ccc(Br)cc3)cc2c1	inactive	–
CN=C1S/C(=C\c2c(OC)cc(OC)cc2OC)C(=O)N1C	inactive	–
COc1ccccc1CNS(=O)(=O)CC12CCC(CC1=O)C2(C)C (stereo not given)	inactive	–
COc1ccc(NC(=S)N2CCC(NC(=O)c3cccc(F)c3)CC2)cc1	inactive	–
CCN(CC)CCn1c2c(c(SCC(=O)Nc3nc4ccccc4s3)nc1=O)CCCC2	inactive	–
CCCCc1nc(NCc2ccccc2)c(C#N)c2c1CCCC2	6.57 µM (active)	–
COc1ccccc1C(=O)NC(CCSC)C(=O)NNC(=O)c1ccccc1C (stereo not given)	inactive	–
COc1ccc(C(=O)Nc2ccccc2C(=O)N2CCN(c3ccccc3)CC2)cc1	inactive	–
CCc1ccc(C(CNc2nc(C(F)(F)F)nc3ccccc23)N(C)C)cc1 (stereo not given)	11.7 µM (active)	–
Cc1cccc(-c2nnc(SCC(=O)O)n2Cc2ccccc2)c1	inactive	–
O=C(Cc1ccc(Cl)cc1)NC1CCS(=O)(=O)C1 (stereo not given)	inactive	–
CC1CCCC(NC(=O)c2cc(S(=O)(=O)N3CCCCC3)ccc2Cl)C1C (stereo not given)	13.1 µM (active)	–
N/C(=N\OC(=O)N1c2ccccc2Sc2ccccc21)c1ccc(Br)cc1	8.28 µM (active)	–
O=C1Nc2ccccc2/C1=C/c1ccnc2ccccc12	inactive	–
CC(C)(C)NC(=O)C(c1ccco1)N(Cc1ccc2c(c1)OCO2)C(=O)Cn1nnc2ccccc21 (stereo not given)	8.28 µM (active)	–
CC(OC(=O)CN1C(=O)c2ccccc2C1=O)C(=O)c1ccccc1 (stereo not given)	inactive	–
COc1ccc(/C=N/S(=O)(=O)c2ccccc2)cc1OC	inactive	–
COc1ccc(N2CCN(S(=O)(=O)c3ccc4c(c3)N(C(C)=O)CCO4)CC2)cc1	inactive	–
CC1CCCN(S(=O)(=O)c2ccc(N(C(=O)c3cnccn3)C(C(=O)NC3CCCCC3)c3cccs3)cc2)C1 (stereo not given)	11.7 µM (active)	–
COc1ccc(C(=O)NC(C)CCc2ccccc2)c(OC)c1 (stereo not given)	–	-23.8% [at 0.00184 µM]
